# Test results as given in publication PMC8384837, “Expanding the binding specificity for RNA recognition by a PUF domain”.
# Changes are numbered by the printed parent chain.
# What was measured:
# Assay in all cases: yeast three-hybrid, YBZ-1, SC-Leu-His + 0.5 mM 3-AT, 4 days
# Settings in all cases: tags: N-Gal4 AD-HA kept; label: inside an RPR1-promoter hybrid RNA with tandem MS2 sites; ssRNA
# PUM1 PUF domain R3-RSP = PUM1 PUF domain R3-RSP (Homo sapiens, UniProt Q14671 828-1176, C935R;R936S;Q939P)
# In short: (§1)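 Pumilio-1 PUF domain libraries, randomized at the three base-contacting residues of each repeat, were co-expressed with matching RNA elements from a centromeric plasmid in strain YBZ-1, which carries a LexA–MS2 coat fusion and a HIS3 reporter. Transformants grew for four days on SC-Leu (input) or on SC-Leu-His + 0.5 mM 3-AT (selection), and the repeat regions were PCR-amplified and Illumina-sequenced. The interaction score is the log change in variant frequency from input to selection. That logarithm is base 2, with a pseudocount of 1 where a variant was absent.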
# PUM1 PUF domain R1-TGE = PUM1 PUF domain R1-TGE (Homo sapiens, UniProt Q14671 828-1176, S863T;R864G;Q867E)
# In short: as §1
# PUM1 PUF domain R6-MWS = molecular target: T1, PUM1 PUF domain R6-MWS (Homo sapiens, UniProt Q14671 828-1176, N1043M;Y1044W;Q1047S)
# T1 sequence: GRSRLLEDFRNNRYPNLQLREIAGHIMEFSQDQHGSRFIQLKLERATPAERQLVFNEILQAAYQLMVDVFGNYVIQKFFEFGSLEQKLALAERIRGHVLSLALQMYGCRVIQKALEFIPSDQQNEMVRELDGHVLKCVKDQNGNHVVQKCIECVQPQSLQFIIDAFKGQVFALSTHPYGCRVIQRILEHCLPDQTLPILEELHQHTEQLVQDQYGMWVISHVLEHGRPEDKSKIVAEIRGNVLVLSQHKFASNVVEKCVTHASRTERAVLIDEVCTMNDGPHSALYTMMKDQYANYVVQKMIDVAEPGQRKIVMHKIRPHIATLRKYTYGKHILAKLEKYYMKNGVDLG
# In short: as §1
# PUM1 PUF domain R6-CFI = molecular target: T2, PUM1 PUF domain R6-CFI (Homo sapiens, UniProt Q14671 828-1176, N1043C;Y1044F;Q1047I)
# T2 sequence: T1 sequence with M216C, W217F, S220I
# In short: as §1
# PUM1 PUF domain R7-RRQ = PUM1 PUF domain R7-RRQ (Homo sapiens, UniProt Q14671 828-1176, S1079R;N1080R;E1083Q)
# In short: as §1
# PUM1 PUF domain R1-YTR = PUM1 PUF domain R1-YTR (Homo sapiens, UniProt Q14671 828-1176, S863Y;R864T;Q867R)
# In short: as §1
# PUM1 PUF domain R4-RWP = PUM1 PUF domain R4-RWP (Homo sapiens, UniProt Q14671 828-1176, N971R;H972W;Q975P)
# In short: as §1
# PUM1 PUF domain R6-QRR = molecular target: T3, PUM1 PUF domain R6-QRR (Homo sapiens, UniProt Q14671 828-1176, N1043Q;Y1044R;Q1047R)
# T3 sequence: T1 sequence with M216Q, W217R, S220R
# In short: as §1
# PUM1 PUF domain R8-RYS = PUM1 PUF domain R8-RYS (Homo sapiens, UniProt Q14671 828-1176, N1122R;Q1126S)
# In short: as §1
# PUM1 PUF domain R4-SRI = PUM1 PUF domain R4-SRI (Homo sapiens, UniProt Q14671 828-1176, N971S;H972R;Q975I)
# In short: as §1
sequence,measurement,setting,value
GGCUAGAACUAGUGGAUCCCCCGGCGCCCGGCGGCUCGAGCCCGGGUAAGUGUAAGUAGUCUGCAUGCCGCCGGGCGCCAUGCCUGCAGGUCGACUCUAGAAAACAUG,binding signal,PUM1 PUF domain R3-RSP,1.39 log2 enrichment (interaction score)
GGCUAGAACUAGUGGAUCCCCCGGCGCCCGGCGGCUCGAGCCCGGGUAAGUGUAAAUGGUCUGCAUGCCGCCGGGCGCCAUGCCUGCAGGUCGACUCUAGAAAACAUG,binding signal,PUM1 PUF domain R1-TGE,2.92 log2 enrichment (interaction score)
GGCUAGAACUAGUGGAUCCCCCGGCGCCCGGCGGCUCGAGCCCGGGUAAGUGAAAAUAGUCUGCAUGCCGCCGGGCGCCAUGCCUGCAGGUCGACUCUAGAAAACAUG,binding signal,PUM1 PUF domain R6-MWS,2.78 log2 enrichment (interaction score)
same,binding signal,PUM1 PUF domain R6-CFI,5.68 log2 enrichment (interaction score)
GGCUAGAACUAGUGGAUCCCCCGGCGCCCGGCGGCUCGAGCCCGGGUAAGUGUAAUUAGUCUGCAUGCCGCCGGGCGCCAUGCCUGCAGGUCGACUCUAGAAAACAUG,binding signal,PUM1 PUF domain R3-RSP,4.96 log2 enrichment (interaction score)
GGCUAGAACUAGUGGAUCCCCCGGCGCCCGGCGGCUCGAGCCCGGGUAAGUUUAAAUAGUCUGCAUGCCGCCGGGCGCCAUGCCUGCAGGUCGACUCUAGAAAACAUG,binding signal,PUM1 PUF domain R7-RRQ,5.4 log2 enrichment (interaction score)
GGCUAGAACUAGUGGAUCCCCCGGCGCCCGGCGGCUCGAGCCCGGGUAAGUGUAAAUUGUCUGCAUGCCGCCGGGCGCCAUGCCUGCAGGUCGACUCUAGAAAACAUG,binding signal,PUM1 PUF domain R1-TGE,3.46 log2 enrichment (interaction score)
same,binding signal,PUM1 PUF domain R1-YTR,6.22 log2 enrichment (interaction score)
GGCUAGAACUAGUGGAUCCCCCGGCGCCCGGCGGCUCGAGCCCGGGUAAGUGUAAAUAGUCUGCAUGCCGCCGGGCGCCAUGCCUGCAGGUCGACUCUAGAAAACAUG,binding signal,PUM1 PUF domain R4-RWP,5.93 log2 enrichment (interaction score)
same,binding signal,PUM1 PUF domain R6-MWS,5.31 log2 enrichment (interaction score)
same,binding signal,PUM1 PUF domain R6-QRR,6.35 log2 enrichment (interaction score)
same,binding signal,PUM1 PUF domain R8-RYS,4.4 log2 enrichment (interaction score)
same,binding signal,PUM1 PUF domain R4-SRI,3.08 log2 enrichment (interaction score)
GGCUAGAACUAGUGGAUCCCCCGGCGCCCGGCGGCUCGAGCCCGGGUAAGUGUAUAUAGUCUGCAUGCCGCCGGGCGCCAUGCCUGCAGGUCGACUCUAGAAAACAUG,binding signal,PUM1 PUF domain R4-SRI,1.38 log2 enrichment (interaction score)
GGCUAGAACUAGUGGAUCCCCCGGCGCCCGGCGGCUCGAGCCCGGGUAAGCGUAAAUAGUCUGCAUGCCGCCGGGCGCCAUGCCUGCAGGUCGACUCUAGAAAACAUG,binding signal,PUM1 PUF domain R8-RYS,6.43 log2 enrichment (interaction score)
GGCUAGAACUAGUGGAUCCCCCGGCGCCCGGCGGCUCGAGCCCGGGUAAGUGUAAAUCGUCUGCAUGCCGCCGGGCGCCAUGCCUGCAGGUCGACUCUAGAAAACAUG,binding signal,PUM1 PUF domain R1-YTR,6.08 log2 enrichment (interaction score)
GGCUAGAACUAGUGGAUCCCCCGGCGCCCGGCGGCUCGAGCCCGGGUAAGUGCAAAUAGUCUGCAUGCCGCCGGGCGCCAUGCCUGCAGGUCGACUCUAGAAAACAUG,binding signal,PUM1 PUF domain R6-QRR,5.8 log2 enrichment (interaction score)
